Results from ChEMBL document CHEMBL1857833, “Screening and optimization of specific chemical series against human African Trypanosomiasis (HAT)”.
The whole screen tested about 4,400 compounds, of which about 390 (8.9%) showed an effect of 50% or more. Only a selection was taken, and strong results are over-represented in it overall.

test system: Trypanosoma brucei; test: DNDI: Inhibition of Human African Trypanosomiasis, SBRI 427, in vitro at 2 ug.mL-1; format: functional

Going from `COc1ccc(Oc2ncccc2/C(=N/O)NCC2CCCCC2)cc1` to `COc1ccc(Oc2ncccc2/C(=N/O)NCC2CC2)cc1`, the “% inhibition” value rises from 93% to 99%.

First: COc1ccccc1Oc1ncccc1/C(=N/O)NCC1CC1
Second: CSc1ccccc1Oc1ncccc1/C(=N/O)NCC1CC1
The “% inhibition” value of the first is lower: 96% for the first, 99% for the second.

Compared with `COc1ccccc1Oc1ncccc1/C(=N/O)NCc1ccco1`, `COc1ccc(CN/C(=N\O)c2cccnc2Oc2ccccc2OC)cc1` is lower in “% inhibition” value: 27% for the first, 13% for the second.

Going from `CC(C)N/C(=N\O)c1cccnc1Oc1ccc(-n2cncn2)cc1` to `O/N=C(\NCC1CCCO1)c1cccnc1Oc1ccc(-n2cncn2)cc1` (configuration not stated), the “% inhibition” value falls from 42% to 24%.

Going from `CC1CCC(N/C(=N\O)c2cccnc2Oc2ccc(-n3cncn3)cc2)CC1` (configuration not stated) to `CC1CC(N/C(=N\O)c2cccnc2Oc2ccc(-n3cncn3)cc2)CC(C)(C)C1` (configuration not stated), the “% inhibition” value falls from 98% to 41%.

Compared with `COc1ccc(Oc2nc(C)ccc2/C(=N/O)NCC2CCCCC2)cc1`, `Cc1ccc(/C(=N/O)NCC2CCCCC2)c(Oc2ccc(Cl)cc2)n1` is lower in “% inhibition” value: 24% for the first, -11% for the second.

Compared with `COc1cccc(-c2nc(Cn3cnc(-c4ccccc4)c3)co2)c1`, `CCOc1cccc(-c2nc(CNc3ccccc3C)co2)c1` is higher in “% inhibition” value: -15% for the first, 20% for the second.

Compared with `O/N=C(/c1cccnc1Oc1ccc(F)cc1)N1CCCCCC1`, `O/N=C(\NCC1CC1)c1cccnc1Oc1ccc(F)cc1` is higher in “% inhibition” value: 1% for the first, 97% for the second.

First: COc1ccc(CN/C(=N\O)c2cccnc2Oc2ccc3c(c2)CCCC3)cc1
Second: COc1ccc(Oc2ncccc2/C(=N/O)NCC(C)C)cc1
The “% inhibition” value of the first is higher: 8% for the first, -7% for the second.

`Cc1ccc(/C(=N/O)Nc2ccc(C(C)C)cc2)c(Oc2cccc(F)c2)n1` and `CC(C)c1ccc(N/C(=N\O)c2ccc(Oc3cccc4ccccc34)nc2)cc1` are the same in “% inhibition” value: 16% for the first, 16% for the second.

Going from `Cc1ccc(/C(=N/O)NCc2ccc(C)o2)c(Oc2ccc3oc4ccccc4c3c2)n1` to `Cc1ccc(/C(=N/O)N2CCCCC2)c(Oc2ccc3oc4ccccc4c3c2)n1`, the “% inhibition” value falls from 9% to 7%.

Going from `CCCCN(CCC#N)Cc1coc(-c2ccc(C(C)(C)C)cc2)n1` to `CCCN(Cc1coc(-c2cccc(F)c2)n1)C(C)CC` (configuration not stated), the “% inhibition” value falls from 3% to -4%.

Compared with `CCOc1ccc(-c2nc(CNCc3ccccc3C(F)(F)F)co2)cc1`, `CCOc1ccc(-c2nc(CNCc3cccc(OC)c3OC)co2)cc1` is higher in “% inhibition” value: 1% for the first, 3% for the second.

First: O/N=C(\NCC1CC1)c1cccnc1Oc1ccc2ccccc2c1
Second: O/N=C(\NCCN1CCOCC1)c1cccnc1Oc1ccc2ccccc2c1
The “% inhibition” value of the first is higher: 99% for the first, -10% for the second.

Compared with `O/N=C(\NCc1ccccc1)c1cccnc1Oc1ccc(-n2cncn2)cc1`, `O/N=C(\NCC1CCCCC1)c1cccnc1Oc1ccc(-n2cncn2)cc1` is higher in “% inhibition” value: 21% for the first, 90% for the second.

Compared with `Cc1ccc(/C(=N/O)NCC2CCCCC2)c(Oc2ccc3ccccc3c2)n1`, `O/N=C(\NCC1CCCCC1)c1cccnc1Oc1ccc(Cl)cc1` is higher in “% inhibition” value: 18% for the first, 98% for the second.

First: CCCN(CC1CC1)/C(=N\O)c1cccnc1Oc1ccccc1SC
Second: CSc1ccccc1Oc1ncccc1/C(=N/O)NCCN1CCCC1
The “% inhibition” value of the first is higher: 30% for the first, 22% for the second.

First: CC(C)(C)COc1ncccc1/C(=N/O)NCC1CCCCC1
Second: CC(C)(C)COc1ncccc1/C(=N/O)NCc1ccccn1
The “% inhibition” value of the first is lower: -1% for the first, 12% for the second.

Compared with `COc1ccc(CN/C(=N\O)c2ccc(C)nc2OCc2ccccc2F)cc1`, `O/N=C(\NCc1cccnc1)c1cccnc1Oc1ccc(Cl)cc1` is higher in “% inhibition” value: -1% for the first, 4% for the second.

Going from `COc1cc(C)ccc1Oc1nc(C)ccc1/C(=N/O)n1nc(C)cc1C` to `Cc1ccc(/C(=N/O)NC(C)C)c(Oc2cccc3ccc(C)nc23)n1`, the “% inhibition” value rises from -5% to 31%.

First: O/N=C(/c1ccc(Oc2cccc3c2CCCC3)nc1)N1CCN(c2ccc(F)cc2)CC1
Second: Fc1ccc(N2CCN(Cc3coc(-c4ccco4)n3)CC2)cc1
The “% inhibition” value of the first is higher: 26% for the first, 13% for the second.

Compared with `COc1cc(-c2nc(Cn3ccnc3C)co2)cc(OC)c1OC`, `COc1cc(-c2nc(CN3CCCCC3C)co2)cc(OC)c1OC` (configuration not stated) is lower in “% inhibition” value: -1% for the first, -4% for the second.

First: FC(F)(F)c1ccc(-c2nc(Cn3ccnc3)co2)cc1
Second: Cc1ccc(C)c(N2CCN(Cc3coc(-c4ccc(OC(F)(F)F)cc4)n3)CC2)c1
The “% inhibition” value of the first is lower: -3% for the first, 33% for the second.

Compared with `CCN(CC)c1cccc(Oc2ncccc2/C(=N/O)NCC2CC2)c1`, `COc1ccc(Oc2ncccc2/C(=N/O)NCC(C)(C)C)cc1` is higher in “% inhibition” value: 6% for the first, 98% for the second.

First: Cc1ccc(Oc2ncccc2/C(N)=N/O)cc1
Second: N/C(=N\O)c1cccnc1Oc1ccc(Cl)cc1
The “% inhibition” value of the first is lower: 21% for the first, 59% for the second.

Going from `N/C(=N\O)c1cccnc1Oc1ccc(F)c(Cl)c1` to `CC(C)(C)CN/C(=N\O)c1cccnc1Oc1ccc(Cl)cc1`, the “% inhibition” value rises from 10% to 99%.

Compared with `O/N=C(\NCc1ccccn1)c1cccnc1Oc1ccc(Cl)cc1`, `CSc1ccc(Oc2nc(C)ccc2/C(=N/O)NCC(C)C)cc1C` is lower in “% inhibition” value: 10% for the first, -14% for the second.

First: COc1cc(CNCc2coc(-c3cccs3)n2)cc(OC)c1
Second: C#CCNCc1coc(-c2ccc(OC)cc2)n1
The “% inhibition” value of the first is higher: -7% for the first, -25% for the second.

Going from `COc1ccc(N(C)Cc2coc(-c3ccc(F)cc3)n2)cc1` to `CCOc1ccc(-c2nc(CN(C)CCc3ccccc3)co2)cc1`, the “% inhibition” value rises from -2% to 10%.

Going from `O/N=C(\NC1CCCC1)c1ccc(Oc2c(F)c(F)cc(F)c2F)nc1` to `O/N=C(\NC1CCCCC1)c1ccc(Oc2c(F)c(F)cc(F)c2F)nc1`, the “% inhibition” value rises from 99% to 100%.

Compared with `CN(/C(=N\O)c1ccc(Oc2c(F)c(F)cc(F)c2F)nc1)C1CCCCC1`, `O/N=C(\NCC1CCCCC1)c1ccc(Oc2c(F)c(F)cc(F)c2F)nc1` is higher in “% inhibition” value: 21% for the first, 40% for the second.

Compared with `O/N=C(\NC1CCc2ccccc21)c1ccc(Oc2c(F)c(F)cc(F)c2F)nc1` (configuration not stated), `O/N=C(\NC1CCC1)c1ccc(Oc2c(F)c(F)cc(F)c2F)nc1` is higher in “% inhibition” value: 19% for the first, 100% for the second.

First: CC1CCC(N/C(=N\O)c2ccc(Oc3c(F)c(F)cc(F)c3F)nc2)CC1 (configuration not stated)
Second: CC1CC(N/C(=N\O)c2ccc(Oc3c(F)c(F)cc(F)c3F)nc2)CC(C)(C)C1 (configuration not stated)
The “% inhibition” value of the first is lower: 17% for the first, 22% for the second.

For `O/N=C(\NCC1CCCO1)c1ccc(Oc2c(F)c(F)cc(F)c2F)nc1` (configuration not stated), the “% inhibition” value was 25%.
